Source: PubChem BioAssay
Many of the other results were omitted from the sample, so hits are more common in it than they were.
HIV RNase H inh-1: blocks HIV-1 RNase H cleavage of RNA/DNA duplex. P04585. RT-RNase H RNA/DNA duplex cleavage, fluorescence. inhibition, % at 10 µM. hit rate 1.9% among 65,000. AID 565; in the data active = inhibition above about 50%
RmlCD inh mix: inhibitors of RmlC and RmlD coupled enzymes | inhibition, % at 5.5 µM | hit rate 0.39% among 110,000 | RmlC/RmlD coupled enzyme inhibition, 384-well mixture HTS; in the data active = inhibition above about 30%, passing the limit was not always enough; inconclusive = no clear call, values can overlap the other calls
HIV RNase H inh-2: confirmation of HIV-1 reverse transcriptase RNase H inhibitors | shares compounds with HIV RNase H inh-1 | Recombinant RT RNase H, fluorescent RNA/DNA duplex cleavage | inhibition, % at 10 µM | hit rate 39% among 1,000 | AID 651; in the data active = inhibition above about 48%; inconclusive = no clear call, values can overlap the other calls
Hits are given with their value; . = inactive; ? = inconclusive; / = no result given.

SMILES	HIV RNase H inh-1	RmlCD inh mix	HIV RNase H inh-2
CCOC(=O)C1=C(N)Oc2c(c(=O)[nH]c3ccccc23)C1c1ccccc1 (stereo unspecified)	/	.	/
Cc1ccc2c(nc3s/c(=C/c4cccs4)c(=O)n32)c1C	80	/	/
COc1cc(-c2nn3c(Cc4ccccc4)nnc3s2)cc(OC)c1OC	91.1	.	80.3
CCC1=CC(c2ccccc2)n2ncnc2N1 (stereo unspecified)	/	.	/
CCOc1ccccc1C(=O)Nc1ccc(-c2nnc(-c3ccc(C)cc3)o2)cc1	.	/	/
CC(NC(=O)NCc1cccnc1)(C(F)(F)F)C(F)(F)F	.	.	/
Cc1cccc(C(=O)N(C)c2nnc(-c3ccncc3)s2)c1	.	.	/
CC(=O)Nc1nnc(-c2ccc3c(c2)CCCC3)o1	.	.	/
CC(=O)Nc1c(C(=O)O)oc2ccc(Cl)cc12	.	/	/
Cc1cccc2sc(NC(=O)C3CCCO3)nc12 (stereo unspecified)	.	.	/
CCCCOc1[nH]c2nc(-c3ccco3)n(Cc3ccco3)c(=N)c2c1C#N	.	.	/
CC1CC(C)(C)NC(=S)S1 (stereo unspecified)	78	.	52
Cc1c(O)c(CN2CCCC2)cc2c3c(c(=O)oc12)CCC3	.	.	/
COc1cccc(OCc2nc3c4cnn(-c5ccccc5)c4ncn3n2)c1	.	.	/
CCOC(=O)c1sc(NC(=O)CSc2nc(C)cc(C)n2)c(C#N)c1C	/	.	/
CCN(CC)c1ccc(C(=S)N2CCN(c3ccccc3)CC2)cc1	73	.	.
O=c1c2[nH]c3ccc(F)cc3c2ncn1CCN1CCOCC1	69.7	.	.
CCCCCCn1c(SCCC)nc2c1c(=O)[nH]c(=O)n2C	.	.	/
CCN1CCN(c2nc3ccccc3s2)CC1	/	.	/
CCOC(=O)[C@@H]1[C@H]2COc3cc(OC)ccc3[C@@H]2N2C(=O)N(c3ccc(Cl)cc3)C(=O)[C@]12C	/	.	/
Cc1cc(NC(=O)CSc2nc(C3CC3)nc3sc4c(c23)CCC(C)C4)no1 (stereo unspecified)	70.0	.	96.6
Cc1cc(NC(=O)CSc2nc3sc4c(c3c(=O)n2C)CCCC4)no1	.	/	/
O=C(NCCCc1ccccc1)c1cnc2n(c1=O)CCS2	71.7	.	.
COc1ccc(-c2ocnc2C(=O)Nc2ccccc2N2CCCCC2)cc1	76	.	.
O=P(COc1ccccc1)(c1ccccc1)c1ccccc1	/	.	/
SMILES	HIV RNase H inh-1	RmlCD inh mix	HIV RNase H inh-2
Cc1cccc(-c2nsc(SCC(=O)Nc3cc(C)on3)n2)c1	70	.	.
Cc1cc(C)n2c3c(c(C#N)c2n1)CC(C)(C)OC3	.	.	/
CCOC(=O)c1sc(NC(=O)CSc2n[nH]c(-c3ccccc3)n2)c(C#N)c1C	83	/	62
COCC(=O)N(C)c1nnc(-c2ccc([N+](=O)[O-])cc2)s1	/	.	/
NC(=O)c1nn(-c2ccccc2)nc1NC(=O)CN1CCCCC1	.	.	/
O=S1(=O)[C@H]2C[C@@H]3C=C[C@]2(CN1Cc1ccc(C(F)(F)F)cc1)O3	/	.	/
Cc1cc(NC(=O)CSc2nc(C3CCCCC3)nc3ccccc23)no1	.	.	/
O=C(COc1cc(Cl)ccc1Cl)Nc1nnc(CC(=O)N2CCOCC2)s1	80	.	.
CCOC(=O)N1CCC(N2C(=O)c3ccccc3C2=O)CC1	.	.	/
CC1Oc2ccccc2N(Cc2ccccc2F)C1=O (stereo unspecified)	89.8	.	.
CCc1ccc(OCC(=O)Nc2ccc(-c3nc4ccccc4o3)c(O)c2)cc1	68	.	?
CC(=O)c1cn(CC(=O)Nc2ccc(C)cc2C)c2ccccc12	/	.	/
Nc1sc2c(c1C(=O)NC1CCS(=O)(=O)C1)CCC2 (stereo unspecified)	66	.	74
Cc1cccc(N2CSC3=C(C#N)C(c4ccc(C)o4)CC(=O)N3C2)c1 (stereo unspecified)	94	.	55
Cc1cccc(NC(=O)C2NC(=O)CC2c2ccccc2)c1C (stereo unspecified)	/	.	/
COC(=O)c1ccc(N2CCOCC2)c(NC(=O)Nc2cccc(OC)c2)c1	87	.	.
COc1ccc(S(=O)(=O)n2nc(OC(C)=O)cc2N(C(C)=O)C(C)=O)cc1	/	.	/
COc1ccc(-c2cc(C(F)(F)F)n3nc(C(=O)NCc4ccco4)c(Cl)c3n2)cc1	/	.	/
Cc1c2oc3c(C)ccc(C(=O)N[C@@H]4C(=O)N[C@H](C(C)C)C(=O)N5CCC[C@H]5C(=O)N(C)CC(=O)N(C)[C@@H](C(C)C)C(=O)O[C@@H]4C)c3nc-2c(C(=O)N[C@@H]2C(=O)N[C@H](C(C)C)C(=O)N3CCC[C@H]3C(=O)N(C)CC(=O)N(C)[C@@H](C(C)C)C(=O)O[C@@H]2C)c(N)c1=O	/	.	/
N#Cc1c(NC(=O)c2ccc(Cn3cc(Br)cn3)o2)sc2c1CCCCCC2	88	.	62
COc1ccc(-c2ccc(SCC(=O)N3CCCC3)nn2)cc1OC	90	.	.
CCCn1c2c(c(O)c(C(=O)Nc3ncccc3C)c1=O)CCCC2	.	.	/
O=C(CCCCO)CCCCCCCC[C@H]1N[C@H](CO)[C@H](O)[C@@H]1O[C@@H]1O[C@H](CO)[C@@H](O)[C@H](O)[C@H]1O	/	.	/
CC(=O)N1CCN(c2nc(-c3ccco3)c3c(c2C#N)CC(C)(C)SC3)CC1	/	.	/
COc1ccc(CC(=O)Nc2ccc(-c3noc(-c4cccc(OC)c4)n3)cc2)cc1	79.1	.	62.4
SMILES	HIV RNase H inh-1	RmlCD inh mix	HIV RNase H inh-2
CCOC(=O)c1ccc(NC(=O)c2c(N)n(Cc3ccccc3)c(=O)[nH]c2=O)cc1	/	.	/
CC1CCc2c(C(=O)Nc3nccs3)csc2C1 (stereo unspecified)	/	.	/
CCOc1cc(/C=N/n2cnnc2)ccc1O	.	.	/
COc1ccc(OC)c(/C=N/c2oc(-c3ccco3)c(-c3ccco3)c2C#N)c1	58	.	66
Cc1c(C(=O)OC(C)C)nnn1-c1nonc1N	/	.	/
COc1cc(OC)c(C2CC(=O)N3CN(c4ccccc4C)CSC3=C2C#N)cc1OC (stereo unspecified)	77	.	72
CC(C)C(C(=O)N1CCN(C(=O)OC(C)(C)C)CC1)n1cc(-c2cn([C@@H](C)C(=O)N3CCN(C(=O)OC(C)(C)C)CC3)nn2)nn1 (stereo partly specified)	/	.	/
Cc1ccccc1NC(=O)CSc1nc2c(c(-c3ccco3)c1C#N)CCCC2	59	.	73
COc1ccc(C2/C=C\CN(Cc3ccc(N(C)C)cc3)CC(=O)N2Cc2ccc(F)cc2)cc1 (stereo unspecified)	/	.	/
COc1ccc2[nH]c(=O)c(CN(Cc3nnnn3Cc3ccco3)C3CCCCC3)cc2c1	.	.	/
Cc1ccc(C2N(c3cccc(Cl)c3)C(=O)C3CCCN32)o1 (stereo unspecified)	.	.	/
Cc1c(C(=O)Oc2cccc3ccccc23)cnn1-c1ccccc1	/	.	/
Cc1ccc(NC(=O)c2ccc(Cn3cc(Br)cn3)o2)cc1	/	.	/
COc1cc(CN2C(=O)C(NC(=O)c3ccco3)(C(F)(F)F)C3=C2CC(C)(C)CC3=O)cc(OC)c1 (stereo unspecified)	/	.	/
CCOc1ccc(N2C(=O)Nc3ccccc3C2(O)C(=O)NCc2ccc3c(c2)OCO3)cc1 (stereo unspecified)	/	.	/
C(=N\n1cnnc1)/c1ccc2ncccc2c1	.	.	/
N#Cc1c(-c2cccnc2)c2c([nH]c1=S)CCCC2	89.7	.	68.8
